{
  "source": "paper PMC7819943",
  "about": "“Rice protein-binding microarrays: a tool to detect cis-acting elements near promoter regions in rice”",
  "note": "The full ranking holds about 35,000 sequences; the median of “fluorescence intensity (a.u.)” is about 10,000, and the highest 2% start at about 52,000. What follows is part of a selection rich in the highest values, with near analogues and random picks from the rest.",
  "data": [
    {"biological_target": "T1, OsWOX13 (Oryza sativa, UniProt Q5QMM3 1-267)", "T1 sequence": "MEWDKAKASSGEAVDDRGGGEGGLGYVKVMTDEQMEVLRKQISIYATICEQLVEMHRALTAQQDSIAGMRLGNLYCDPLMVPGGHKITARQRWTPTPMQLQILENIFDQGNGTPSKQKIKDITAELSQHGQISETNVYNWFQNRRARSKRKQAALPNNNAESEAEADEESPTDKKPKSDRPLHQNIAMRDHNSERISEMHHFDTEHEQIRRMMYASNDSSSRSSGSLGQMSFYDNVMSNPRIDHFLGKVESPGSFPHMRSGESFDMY", "experiment": "protein-binding microarray (RPBM); PBS, 2% BSA, 51.3 ng/ul salmon testes DNA, 50 uM zinc acetate, 200 nM TF, 25 C, 1 h; high values mean tight binding", "conditions": "protein: recombinant; tags: N-terminal polyhistidine and DsRed monomer fusion (pET32a); label: CyDye5-dUTP incorporated in the synthesized complementary strand; 3' TTTTT single-stranded linker to array surface; dsDNA, one strand shown", "procedure,_shortened": "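Binding signal is defined as the fluorescence intensity of each feature in arbitrary units, read on an Axon 4000B scanner. Transcription factors with N-terminal polyhistidine and DsRed fusions came from E. coli BL21-CodonPlus and were purified on Ni–NTA. They were incubated at 200 nM for 1 h at 25 °C on a custom Agilent array that had been made double-stranded with Cy5-dUTP, with 50 µM zinc acetate present, and the array was washed.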", "values": [
      {"sequence": "GCTATGATTGTCTTTAGGGTATCTAATAATTGTGGTTTGACGGAGTCACCTAGTGCAG", "binding signal": "21700 fluorescence intensity (a.u.)"},
      {"sequence": "GAAGATGATGATGATTTAGCATGCAAATGAGCAGTTGACACGGAGTCACCTAGTGCAG", "binding signal": "13800 fluorescence intensity (a.u.)"},
      {"sequence": "TCCAACGGTGCCGCTTAATTAGTGATTAATTATCCTAATTCGGAGTCACCTAGTGCAG", "binding signal": "16400 fluorescence intensity (a.u.)"},
      {"sequence": "GGATTTGATTGGATAAGCCGCTCGTAAGGACACCGTGCCTCGGAGTCACCTAGTGCAG", "binding signal": "52300 fluorescence intensity (a.u.)"},
      {"sequence": "AACGTATTTGGCCCAATTAAGTATATACATATGTAATGCGCGGAGTCACCTAGTGCAG", "binding signal": "3420 fluorescence intensity (a.u.)"},
      {"sequence": "CGTTTTGTTAAATTAAAATAAATTAACAAGCCCAATTGCACGGAGTCACCTAGTGCAG", "binding signal": "22300 fluorescence intensity (a.u.)"},
      {"sequence": "GTACAGTGTACTTGATTGAGTTGACAGTCATACTCTACTACGGAGTCACCTAGTGCAG", "binding signal": "18500 fluorescence intensity (a.u.)"},
      {"sequence": "CAACACATGATTGCCGGGCTTTCTTCCCTCTCGTCCTGAGCGGAGTCACCTAGTGCAG", "binding signal": "32000 fluorescence intensity (a.u.)"},
      {"sequence": "TTCAATTGATGTTCTTGCTTGCAAGTTGCAACGAGATTTGCGGAGTCACCTAGTGCAG", "binding signal": "7920 fluorescence intensity (a.u.)"},
      {"sequence": "GAGCAAAACAATAATTAAATATATTTTGATAATAAATTTGCGGAGTCACCTAGTGCAG", "binding signal": "3560 fluorescence intensity (a.u.)"},
      {"sequence": "TGTATGATTTATGTATAATTAGAGATATACAATCATATAACGGAGTCACCTAGTGCAG", "binding signal": "16900 fluorescence intensity (a.u.)"},
      {"sequence": "TATTAAGAATTAGATTAGGATTAGGATTGTGTCAATGTTCCGGAGTCACCTAGTGCAG", "binding signal": "4860 fluorescence intensity (a.u.)"},
      {"sequence": "GTTGAATGTTTTGTATGATTTGAACCTGAAAACTGCATGACGGAGTCACCTAGTGCAG", "binding signal": "7380 fluorescence intensity (a.u.)"},
      {"sequence": "TTCAAATTTAATGCAAAGATTAAGTTGATGAGAAACGACGCGGAGTCACCTAGTGCAG", "binding signal": "6640 fluorescence intensity (a.u.)"},
      {"sequence": "TCATAACTATTTTAATTGACATACAAACAATGAGGCGGCACGGAGTCACCTAGTGCAG", "binding signal": "58300 fluorescence intensity (a.u.)"},
      {"sequence": "CTTAACAACTGAACTGATTGAGACAGTAGATGAAATGGAACGGAGTCACCTAGTGCAG", "binding signal": "21400 fluorescence intensity (a.u.)"},
      {"sequence": "TGGCCTTGATTTGCTTCCTGAATGTGCCTGCTTCCTTACACGGAGTCACCTAGTGCAG", "binding signal": "18100 fluorescence intensity (a.u.)"},
      {"sequence": "CATAAATTAATTTGTTCACGTCACATTATATACAGTTGTACGGAGTCACCTAGTGCAG", "binding signal": "55000 fluorescence intensity (a.u.)"},
      {"sequence": "CTTGATTAGAATGTTTAATAACTTGTATCCGTCATGCCTGCGGAGTCACCTAGTGCAG", "binding signal": "60200 fluorescence intensity (a.u.)"},
      {"sequence": "TATAATTATTAATAATTAATTAATTATATATTAATTATTTCGGAGTCACCTAGTGCAG", "binding signal": "26700 fluorescence intensity (a.u.)"},
      {"sequence": "TATGAATTGGCTATTAAATTGACTATAAATGATTTAGAGCCGGAGTCACCTAGTGCAG", "binding signal": "37200 fluorescence intensity (a.u.)"},
      {"sequence": "AAATGTGATTTTGTAATTTCCCCTTTGAATTTTCATCAAACGGAGTCACCTAGTGCAG", "binding signal": "8970 fluorescence intensity (a.u.)"},
      {"sequence": "CTCAAATTATTGTTAAACCTTCATATAAATCGACCCCAATCGGAGTCACCTAGTGCAG", "binding signal": "7650 fluorescence intensity (a.u.)"},
      {"sequence": "CCTAATTAATCCATAGCACATGTTTACTGTAGCGTCACATCGGAGTCACCTAGTGCAG", "binding signal": "12400 fluorescence intensity (a.u.)"},
      {"sequence": "GACGCGTCGGTGCTGATTGACTCGACGGCCGGCAACGTGGCGGAGTCACCTAGTGCAG", "binding signal": "22800 fluorescence intensity (a.u.)"},
      {"sequence": "GTGATAATTTAGTTACTAAACATGTTGTGAAACTTTATCTCGGAGTCACCTAGTGCAG", "binding signal": "3720 fluorescence intensity (a.u.)"},
      {"sequence": "CTATACAACAAATCATTAATTAGGCTCAAAAGAAAGAAAGCGGAGTCACCTAGTGCAG", "binding signal": "11100 fluorescence intensity (a.u.)"},
      {"sequence": "CCATGTGATTGACGATGCTCTTATTAACTTCTAACTTGACCGGAGTCACCTAGTGCAG", "binding signal": "47000 fluorescence intensity (a.u.)"},
      {"sequence": "CCAAGCAAATAATCCGATAGATTGAATCGGTGAGTTACCACGGAGTCACCTAGTGCAG", "binding signal": "9630 fluorescence intensity (a.u.)"},
      {"sequence": "GCCTTAATTGATTAACCGTGTAACATCTTCCTCACGCACCCGGAGTCACCTAGTGCAG", "binding signal": "65500 fluorescence intensity (a.u.)"},
      {"sequence": "AATAAGGGACTTAATTAGTCTAGGTTAAACTGGATGTTGCCGGAGTCACCTAGTGCAG", "binding signal": "4640 fluorescence intensity (a.u.)"},
      {"sequence": "ATGATTTGTTGTTGAGTTCGGTTTGAAATCAATATAAGTACGGAGTCACCTAGTGCAG", "binding signal": "14700 fluorescence intensity (a.u.)"},
      {"sequence": "TGGAATGATGTGATGGAAAAGTTGAAAGTTTGTGTGTGTACGGAGTCACCTAGTGCAG", "binding signal": "5390 fluorescence intensity (a.u.)"},
      {"sequence": "ACTTTTCAGTTACATCATCTCTAATTTCAATTGAAATCCACGGAGTCACCTAGTGCAG", "binding signal": "7120 fluorescence intensity (a.u.)"},
      {"sequence": "ATCCTTTTCTCCTTTTCTCGCAAAATCTCCAAAACCGCTTCGGAGTCACCTAGTGCAG", "binding signal": "65500 fluorescence intensity (a.u.)"},
      {"sequence": "ACTCATGCTTACTTGATTGATAGTGGAAGAACCTTTTCTTCGGAGTCACCTAGTGCAG", "binding signal": "28200 fluorescence intensity (a.u.)"},
      {"sequence": "TTTAATTGTATTAACACTCGTGAGAATGATACATGAGATCCGGAGTCACCTAGTGCAG", "binding signal": "29000 fluorescence intensity (a.u.)"},
      {"sequence": "AATTTGATTGATTTTACTCTCGAGCCAATTGAGATGTCTGCGGAGTCACCTAGTGCAG", "binding signal": "64800 fluorescence intensity (a.u.)"},
      {"sequence": "CCGCTGTAGCTGATTGCCAGTGTCAGATCAAGCTGTGAATCGGAGTCACCTAGTGCAG", "binding signal": "9800 fluorescence intensity (a.u.)"},
      {"sequence": "GGATTATCAATCAAGCAAGCAAACAAACACTAAGGAAACCCGGAGTCACCTAGTGCAG", "binding signal": "15000 fluorescence intensity (a.u.)"},
      {"sequence": "ATCCCTAATACGATTTACATGATTAGAGGAGAGACAATTTCGGAGTCACCTAGTGCAG", "binding signal": "4470 fluorescence intensity (a.u.)"},
      {"sequence": "GATCTAATTTGAAATGTGATAAATTGTTTTCAATAAATGGCGGAGTCACCTAGTGCAG", "binding signal": "27700 fluorescence intensity (a.u.)"},
      {"sequence": "CCGCACCTAAATTGATTGATTATTAATTTAACTGCCGCTCCGGAGTCACCTAGTGCAG", "binding signal": "65500 fluorescence intensity (a.u.)"},
      {"sequence": "GTTCGCGTGATTAATCAAAGCCTATTCCTTGTCACTATGACGGAGTCACCTAGTGCAG", "binding signal": "12400 fluorescence intensity (a.u.)"},
      {"sequence": "AATGACTGATTAATTAGGCTTAATAAATTCATCTCGCAGTCGGAGTCACCTAGTGCAG", "binding signal": "59600 fluorescence intensity (a.u.)"},
      {"sequence": "TCTAAACTAATCTAATCTAGCAACGCGATTTAGCCGATACCGGAGTCACCTAGTGCAG", "binding signal": "9190 fluorescence intensity (a.u.)"}
    ]}
  ]
}
